Results published in PubChem BioAssay AID1159580 (chemical genetic matrix, 2015).
Where “and” joins values, the source holds several entries; their conditions need not be identical. Identical values can stand only once. Out of some 5,500 compounds screened, about 2,000 (36%) were called active. Another 18% or so got no clear call; they are omitted. No stated cut-off is given here; in the data, active means normalized growth mostly below about 0.91 (no sharp cut-off); inconclusive means no clear call, values can overlap the other calls; inactive means mostly above about 0.92. This is one part of the list.

Assay: chemical genetic growth profiling, strain panel (AID 1159580);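 further: tested at 20 µM; growth read once vehicle control cultures reached saturation at 30 °C; 1 = growth at the plate median or of vehicle wells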
Details: S. cerevisiae deletion strains, growth OD

Measured: normalized growth

C[C@]12CCC(=O)C=C1CCC1C2[C@@H](O)C[C@@]2(C)C1CC[C@]2(O)C(=O)CO (stereo partly drawn)
inactive: locus YAL013W, strain DEP1, stronger effect = lower value 1.02 | locus YAL021C, strain ccr4, stronger effect = lower value 0.984 | locus YAL026C, strain drs2, stronger effect = lower value 0.994 | locus YAL030W, strain snc1, stronger effect = lower value 1.01 | locus YBL061C, strain skt5, stronger effect = lower value 0.987 | locus YBR009C, strain hhf1, stronger effect = lower value 1 | locus YBR021W, strain FUR4, stronger effect = lower value 1.01 | locus YBR023C, strain chs3, stronger effect = lower value 0.979 | locus YBR171W, strain sec66, stronger effect = lower value 0.975 | locus YBR229C, strain ROT2, stronger effect = lower value 1.02 | locus YBR231C, strain swc5, stronger effect = lower value 1 | locus YBR279W, strain paf1, stronger effect = lower value 0.98 | locus YCL011C, strain gbp2, stronger effect = lower value 0.979 | locus YCL016C, strain dcc1, stronger effect = lower value 0.971 | locus YCL029C, strain bik1, stronger effect = lower value 0.995 | locus YCL069W, strain vba3, stronger effect = lower value 1 | locus YCR088W, strain abp1, stronger effect = lower value 0.993 | locus YDL005C, strain med2, stronger effect = lower value 0.99 | locus YDL035C, strain GPR1, stronger effect = lower value 1.02 | locus YDL040C, strain nat1, stronger effect = lower value 1.01 | locus YDL074C, strain BRE1, stronger effect = lower value 1.02 | locus YDL101C, strain DUN1, stronger effect = lower value 1.02 | locus YDL185W, strain tfp1, stronger effect = lower value 1 | locus YDL192W, strain arf1, stronger effect = lower value 0.99 | locus YDR001C, strain nth1, stronger effect = lower value 1 | locus YDR069C, strain doa4, stronger effect = lower value 0.993 | locus YDR101C, strain arx1, stronger effect = lower value 0.974 | locus YDR137W, strain rgp1, stronger effect = lower value 1.01 | locus YDR159W, strain sac3, stronger effect = lower value 0.948 | locus YDR162C, strain NBP2, stronger effect = lower value 1.02 | locus YDR195W, strain ref2 0.974 | locus YDR297W, strain sur2, stronger effect = lower value 1 | locus YDR318W, strain mcm21, stronger effect = lower value 1 | locus YDR334W, strain swr1, stronger effect = lower value 0.981 | locus YDR335W, strain msn5, stronger effect = lower value 0.987 | locus YDR388W, stronger effect = lower value 0.991 | locus YDR392W, strain spt3, stronger effect = lower value 0.899 | locus YDR502C, strain sam2, stronger effect = lower value 1.01 | locus YEL003W, strain gim4, stronger effect = lower value 1.01 | locus YEL037C, strain rad23, stronger effect = lower value 1 | locus YEL061C, strain CIN8 (second series), stronger effect = lower value 0.991 | locus YEL061C, strain CIN8, stronger effect = lower value 1.01 | locus YER015W, strain faa2, stronger effect = lower value 0.996 | locus YER016W, strain bim1, stronger effect = lower value 0.99 | locus YER110C, stronger effect = lower value 0.989 | locus YER111C, strain swi4, stronger effect = lower value 0.981 | locus YER155C, strain BEM2 (second series), stronger effect = lower value 1.01 | locus YER155C, strain BEM2, stronger effect = lower value 1.01 | locus YER167W, strain BCK2, stronger effect = lower value 1.01 | locus YFR010W, strain ubp6, stronger effect = lower value 1.01 | locus YGL078C, strain dbp3, stronger effect = lower value 0.984 | locus YGL086W, strain mad1, stronger effect = lower value 0.988 | locus YGL167C, strain pmr1, stronger effect = lower value 0.987 | locus YGL173C, strain kem1, stronger effect = lower value 0.975 | locus YGL227W, strain vid30, stronger effect = lower value 0.981 | locus YGL240W, strain doc1, stronger effect = lower value 0.971 | locus YGL248W, strain PDE1, stronger effect = lower value 1.02 | locus YGL253W, strain hxk2, stronger effect = lower value 0.99 | locus YGR078C, strain PAC10, stronger effect = lower value 1.03 | locus YGR135W, strain pre9, stronger effect = lower value 1.01 | locus YGR229C, strain SMI1, stronger effect = lower value 1.02 | locus YGR252W, strain gcn5, stronger effect = lower value 1.02 | locus YHR013C, strain ard1, stronger effect = lower value 0.969 | locus YHR027C, strain rpn1, stronger effect = lower value 1.01 | locus YHR030C, strain SLT2, stronger effect = lower value 1.01 and 0.975 | locus YHR079C, strain IRE1 (second series), stronger effect = lower value 0.997 | locus YHR079C, strain IRE1, stronger effect = lower value 0.99 | locus YHR094C, strain hxt1, stronger effect = lower value 0.988 | locus YHR129C, strain ARP1, stronger effect = lower value 1.02 | locus YHR142W, strain chs7, stronger effect = lower value 0.999 | locus YHR200W, strain rpn10, stronger effect = lower value 1.01 | locus YIL066C, strain RNR3, stronger effect = lower value 1.02 | locus YIL073C, strain SPO22, stronger effect = lower value 1.02 | locus YIL125W, strain kgd1, stronger effect = lower value 0.997 | locus YIR030C, strain dcg1, stronger effect = lower value 0.994 | locus YJL092W, strain hpr5, stronger effect = lower value 0.995 | locus YJL095W, strain BCK1 (second series), stronger effect = lower value 1 | locus YJL095W, strain BCK1, stronger effect = lower value 1.04 and 0.981 | locus YJL115W, strain asf1, stronger effect = lower value 0.992 | locus YJL129C, strain trk1, stronger effect = lower value 0.97 | locus YJL134W, strain LCB3, stronger effect = lower value 1.01 | locus YJL154C, strain vps35, stronger effect = lower value 0.991 | locus YJL164C, strain tpk1, stronger effect = lower value 1 | locus YJL166W, strain qcr8, stronger effect = lower value 1.02 | locus YJL168C, strain set2, stronger effect = lower value 0.999 | locus YJL187C, strain SWE1 (second series), stronger effect = lower value 1.02 | locus YJR043C, strain POL32, stronger effect = lower value 1.03 | locus YJR066W, strain TOR1, stronger effect = lower value 0.922
